# The sample as a whole holds a higher share of hits than the screen did.
# FECH inh – blocks human mitochondrial ferrochelatase activity. purified FECH, Ni-mesoporphyrin absorbance 550 nm. calls only at 10 µM (by protocol). hit rate 3.3% among 20,000. AID 1671448;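 active = enzyme reaction rate more than 3 SD below the solvent-only control wells on the same plate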;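 also: lower slope than DMSO wells means FECH inhibition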
# Target sequence (P22830 whole entry, looked up): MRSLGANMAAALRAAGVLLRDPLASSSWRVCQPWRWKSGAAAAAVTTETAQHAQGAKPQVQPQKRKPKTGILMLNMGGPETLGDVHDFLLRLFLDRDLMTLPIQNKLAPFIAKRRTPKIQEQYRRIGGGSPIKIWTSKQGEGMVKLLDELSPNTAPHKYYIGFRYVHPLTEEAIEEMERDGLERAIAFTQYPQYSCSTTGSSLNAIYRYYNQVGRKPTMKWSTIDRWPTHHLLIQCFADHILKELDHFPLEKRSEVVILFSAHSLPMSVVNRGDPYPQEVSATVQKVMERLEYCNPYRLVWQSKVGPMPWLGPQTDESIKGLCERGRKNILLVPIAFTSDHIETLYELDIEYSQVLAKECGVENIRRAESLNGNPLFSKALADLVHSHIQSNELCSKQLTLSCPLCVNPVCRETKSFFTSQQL
# Calls only; - = inactive; + = active, no number.
SMILES,FECH inh
CC(c1cccnc1)N(C)C(=O)c1cc2n(n1)CCN(Cc1ccccc1)C2 (configuration not stated),-
CCc1ccnc(NC(=O)c2cccc(CN3CC[C@H](O)C3)c2)c1,-
Cc1ccc(C2=CC(c3ccccc3Cl)n3nc(NC(=O)c4cccc(C)c4)nc3N2)cc1 (configuration not stated),-
Cc1oc(-c2cccc(Cl)c2)nc1CSc1nc(-c2ccccc2)cc(=O)[nH]1,-
CN1CC(=O)N(CC(=O)N2CC=C(c3ccccc3)CC2)c2ccccc2C1=O,-
Cc1ccc(C2=CC(c3ccc(Cl)cc3)n3nc(NC(=O)c4ccccc4F)nc3N2)cc1 (configuration not stated),-
CCOc1ccccc1NC(=O)CN1CCCN(Cc2cccc(C)c2)S1(=O)=O,+
Cc1ccc(CNC(=O)c2nc3ccccc3n(C)c2=O)cc1,+
Cc1ccc(S(=O)(=O)N2CCC(n3c(C(F)(F)F)nc4cccnc43)CC2)cc1C,-
CN(CC1COCCO1)C(=O)c1nccc2ccccc12 (configuration not stated),+
Cc1ncccc1OC1(C(=O)N2CC=CC2C(C)C)CCNCC1 (configuration not stated),-
Cn1c(=O)n(-c2ccc(F)cc2)c2nc(-c3cccc(C(F)(F)F)c3)nc(C(N)=O)c21,-
Cc1ccc(S(=O)(=O)NCCn2c(C(F)(F)F)nc3cccnc32)cc1,-
CCN(CC)CCNc1nc(Nc2cccc(Cl)c2)c2cnn(-c3ccccc3)c2n1,-
COc1ccccc1NCc1nc2nc3c(c(=O)n2[nH]1)CCC3,-
COc1ccc(CN2CCCN(Cc3ccccc3Cl)S2(=O)=O)cc1,-
Cc1ccc(-c2cc(N3CCN(S(C)(=O)=O)CC3)ncn2)cc1,-
CCC(=O)Nc1nc2n(n1)C(c1ccccc1Cl)C=C(c1ccc(Cl)cc1)N2 (configuration not stated),-
O=C(NCc1ccco1)c1ccc(CN2C(=O)CCn3nc(-c4ccccc4)cc32)cc1,-
NC(=O)c1ccccc1-c1cccc2ccccc12,-
Cc1ccc(N2C(=O)CCS2(=O)=O)cc1S(=O)(=O)Nc1ccccc1Br,-
Cc1cccc(C(=O)Nc2nc3n(n2)C(c2ccccc2Cl)C=C(c2ccccc2)N3)c1 (configuration not stated),-
CC(C)c1ccc2c(c1)-c1ccccc1S(=O)(=O)N2CC(=O)NCCCN1CCOCC1,-
CCOc1ccc(NC(=O)Nc2ccc(Sc3cc(CC)nc4nc(C)nn34)cc2)cc1,-
C=CCn1cc(CN[C@H](C)c2cccc(OC)c2)c(C)n1,+
SMILES,FECH inh
Nc1nc(N2CCOCC2)cc(N2CCNC(=O)CC2)n1,-
COC(C)c1ccc(-c2cc(C(=O)O)cc(S(=O)(=O)N3CCOCC3)c2)cc1 (configuration not stated),-
Cc1cc(N(C)C)nc(Nc2ccc(NC(=O)c3ccc(C)c(C)c3)cc2)n1,-
Cc1cc2nc(COc3ccc(Cl)cc3NC(=O)C(C)Oc3ccccc3)cc(=O)n2o1 (configuration not stated),-
CC(C)CCNC(=O)C1(C)Cn2c(nc3ccccc32)C(=O)N1Cc1ccccc1 (configuration not stated),-
CCc1cc(Sc2ccccc2NC(=O)Cc2ccc(OC)cc2)n2nc(C)nc2n1,+
COc1ccc(CNc2nc3nc(CNc4cccc(C)c4C)cc(=O)n3[nH]2)cc1,-
Cc1ccc(N2C(=O)CCS2(=O)=O)cc1S(=O)(=O)Nc1cccc(C)c1C,-
CCc1ccc(CN2CCc3onc(-c4cccc5ccccc45)c3C2)nc1,-
Cc1cccc(CN2CCCN(CC(=O)Nc3cccc(Br)c3)S2(=O)=O)c1,-
O=c1cc(CNc2ccc(Cl)cc2)nc2nc(NCc3ccccc3)[nH]n12,+
O=C(CN1CCN(Cc2ccc(F)cc2)S1(=O)=O)NCc1ccccc1,-
COc1ccc(Cl)cc1S(=O)(=O)N1CCN(Cc2nc3cccnc3n2-c2ccccc2)CC1,-
COc1ccccc1NC(=O)CSCc1nc(-c2ccccc2)no1,-
COCCNC(=O)C1(C)Cn2c(cc3ccsc32)C(=O)N1c1ccc(F)cc1 (configuration not stated),-
Cc1ccc(C2=CC(c3ccccc3Cl)n3nc(N4C(=O)CCC4=O)nc3N2)cc1 (configuration not stated),-
O=S(=O)(c1ccc(F)cc1)N1CCN(c2cc(-c3cccc(F)c3)ncn2)CC1,-
CC(C)CN(CC(C)C)c1ncc(NS(=O)(=O)c2ccc(F)cc2)cc1C(=O)O,-
Cc1cccc(CN2CCCN(CC(=O)Nc3ccc(C)c(C)c3)S2(=O)=O)c1,+
COc1ccccc1-n1nc(C(C)C)nc1CCc1cccnc1,-
COc1ccc(S(=O)(=O)NCCn2c(-c3ccccc3)nc3cccnc32)cc1OC,+
O=C1CCC(NCc2ccc(-n3cncn3)cc2)CCN1Cc1ccccc1 (configuration not stated),-
COC(=O)C1CCN(S(=O)(=O)c2ccc(N3C(=O)CCS3(=O)=O)cc2)CC1,-
CS(=O)(=O)N1CCN(c2cc(-c3ccc(F)cc3)ncn2)CC1,+
O=C(NCC(=O)N1CCC(c2nc(-c3ccc(F)cc3)no2)CC1)c1ccccc1,-
Cc1ccc(CNC(=O)Nc2c(C)nc3nc[nH]n3c2=O)cc1,-
CCCc1cc(=O)n2[nH]c(CNc3cccc(C)c3C)nc2n1,+
COc1cccc(CN2CCNC(=O)C2CC(=O)NCc2ncc[nH]2)c1 (configuration not stated),-
